{"source": "ChEMBL document CHEMBL3988442", "about": "“University of Dundee, Small-Polar-MMV Screening Library” (2021)", "note": "About 950 (1.4%) of roughly 69,000 compounds showed an effect of 50% or more. This is one part of a sample in which strong results are shown more often than they occur."}
{"test_system": "Mycobacterium tuberculosis", "experiment": "Cornell M. t heat shock assay; further: in the data most compounds retested in dose-response had high values", "assay_type": "functional, organism-based", "parameters": "dose or concentration left out as unconfirmed", "units": {"Percent Effect": "%"}}
{"smiles": "CCN1CC(O)CN(C(=O)c2ccc(SC)cc2)CC1=O", "note": "(configuration not stated)", "Percent Effect": 25.41}
{"smiles": "CCc1noc(CNc2nc(-c3cccnc3)nc3c2CCNCC3)n1", "Percent Effect": -6.144}
{"smiles": "O=C(O)C(F)(F)F.O=C(O)C(F)(F)F.O=C(O)C(F)(F)F.c1ccc(CN2CC[C@]3(C[C@@H](Oc4ccccn4)CO3)C2)nc1", "Percent Effect": -28.12}
{"smiles": "CC(=O)N1CCN(Cc2ccccn2)CC2(CC(=O)N(C)C2)C1.O=C(O)C(F)(F)F.O=C(O)C(F)(F)F", "note": "(configuration not stated)", "Percent Effect": -32.82}
{"smiles": "CCN(Cc1c(F)cccc1Cl)c1cc(C2CCNCC2)nc(C)n1", "Percent Effect": 69.57}
{"smiles": "CNC(=O)[C@@]12CCO[C@@H]1CCN(S(=O)(=O)c1cccnc1)C2.O=C(O)C(F)(F)F", "Percent Effect": 3.091}
{"smiles": "Cc1ccc(CN2CC3(CCN(C(=O)c4cccnc4)C3)C2)o1.O=C(O)C(F)(F)F.O=C(O)C(F)(F)F", "Percent Effect": 25.41}
{"smiles": "O=C1CCCC2=C1C(c1ccccc1Cl)Nc1nonc1N2", "note": "(configuration not stated)", "Percent Effect": 3.129}
{"smiles": "Cc1nc(Cn2c3c(ccc2=O)CC(NC(C)C)CC3)cs1.O=C(O)C(F)(F)F.O=C(O)C(F)(F)F", "note": "(configuration not stated)", "Percent Effect": 34.33}
{"smiles": "Cc1ccc(S(=O)(=O)Nc2ccc(N3CCSCC3)c(C(=O)O)c2)s1", "Percent Effect": -1.51}
{"smiles": "Cc1ccc(N2CC[C@H]3O[C@H](C(=O)NCc4ccco4)CC[C@H]32)nn1.O=C(O)C(F)(F)F", "Percent Effect": -36.19}
{"smiles": "Cc1ccc2nc(CN(C)Cc3[nH]nc4c3CCC4)[nH]c2c1C", "Percent Effect": 98.38}
{"smiles": "CN(C)C(=O)C1CCN(C2CCN(CC3CCC3)CC2)CC1.O=C(O)C(F)(F)F.O=C(O)C(F)(F)F", "Percent Effect": 5.992}
{"smiles": "Cc1cccc(CN2C(=O)C[C@H]3[C@@H]2CCN3Cc2ccco2)n1.O=C(O)C(F)(F)F.O=C(O)C(F)(F)F", "Percent Effect": -4.137}
{"smiles": "C[C@H]1CN(CC2CCOCC2)C[C@@]12CCN(Cc1cccnc1)C2=O.O=C(O)C(F)(F)F.O=C(O)C(F)(F)F", "Percent Effect": 4.288}
{"smiles": "Br.O=C(CN(C1=NCCCC1)c1ccccc1)c1ccccc1", "Percent Effect": -38.94}
{"smiles": "c1csc(CN2CCCN(c3ccc(Cn4ccnc4)cn3)CC2)c1", "Percent Effect": -13.19}
{"smiles": "CCSc1ccccc1C(=O)N(CCOC)Cc1ccoc1", "Percent Effect": -23.21}
{"smiles": "O=C(O)C(F)(F)F.O=C(O)C(F)(F)F.O=C(O)C(F)(F)F.c1ccc(CN2CC[C@@H]3O[C@H](COCc4ccncc4)CC[C@@H]32)nc1", "Percent Effect": 5.621}
{"smiles": "Cc1nc2cc(-c3nccn3C)nn2c(N2CCC(O)CC2)c1C.Cl", "Percent Effect": 0.7953}
{"smiles": "CC(C)c1noc(CS(=O)(=O)CC(=O)NCCOc2ccccc2)n1", "Percent Effect": 41.58}
{"smiles": "CC(=O)N1CC(=O)N(c2ccccc2)CC12CCN(Cc1ccoc1)C2.O=C(O)C(F)(F)F", "note": "(configuration not stated)", "Percent Effect": -0.426}
{"smiles": "Cc1nc(CN(C)C2CCN(Cc3nc4ccccc4n3C)C2)no1", "note": "(configuration not stated)", "Percent Effect": 69.83}
{"smiles": "Clc1ccc(Cc2nc(CNCCn3cccn3)cs2)cc1", "Percent Effect": 102.1}
{"smiles": "O=S(=O)(CCO)CCc1ccccc1Cl", "Percent Effect": 17.45}
{"smiles": "Cc1noc([C@]23COC[C@H]2CN(C(=O)CN(C)C)C3)n1.O=C(O)C(F)(F)F", "Percent Effect": 15.78}
{"smiles": "CN(Cc1n[nH]c2c1CCCC2)c1nc(C2CC2)nc2c1CCNCC2", "Percent Effect": 1.399}
{"smiles": "CCc1nnc(CSc2ccccn2)o1", "Percent Effect": 0.1559}
{"smiles": "CSc1ccc(C(=O)N2CC(=O)N(Cc3cccs3)CC(O)C2)cc1", "note": "(configuration not stated)", "Percent Effect": 29.81}
{"smiles": "CCCOC1CCCN(c2nc(CC)nc3c2cnn3C)C1", "note": "(configuration not stated)", "Percent Effect": 77.82}
{"smiles": "Cc1oncc1C(=O)N1CCc2ncnc(-c3cnn(C)c3)c2CC1.O=C(O)C(F)(F)F", "Percent Effect": -24.59}
{"smiles": "O=C(c1cc(COc2ccc3c(c2)OCO3)[nH]n1)N1CCCC1", "Percent Effect": 27.84}
{"smiles": "COCCN1C(=O)C2(CCN(CC3CC3)CC2)c2ccccc21.O=C(O)C(F)(F)F", "Percent Effect": 22.29}
{"smiles": "O=C(c1cccnc1Oc1ccc(Cl)cc1)N1CC[C@@H](O)C1", "Percent Effect": 54.07}
{"smiles": "CN(Cc1nc2ccccc2n1C)CC1CCCN1c1cccnn1", "note": "(configuration not stated)", "Percent Effect": 101.2}
{"smiles": "CC(=O)N1CCCC2(C1)CN(C(=O)c1ccncc1)CCO2", "note": "(configuration not stated)", "Percent Effect": -1.478}
{"smiles": "COc1cc(C(=O)Nc2nc(C)no2)cc(OC)c1Br", "Percent Effect": 104.3}
{"smiles": "Cc1cnc(C(=O)N2C[C@H]3CC[C@@H]2CN(c2cnccn2)C3)cn1", "Percent Effect": -7.052}
{"smiles": "CCOc1cc(CN(C)CC(=O)O)ccc1OC(F)F.Cl", "Percent Effect": -22.89}
{"smiles": "COCC(=O)Nc1nccn1Cc1ccc(Br)cc1", "Percent Effect": 82.4}
{"smiles": "Cc1cnccc1NC(=O)CCc1ccsc1", "Percent Effect": -21.59}
{"smiles": "Cc1ccc(CN2CCn3c(CN(C)C(C)C)cnc3C2)s1.O=C(O)C(F)(F)F.O=C(O)C(F)(F)F", "Percent Effect": -14.26}
{"smiles": "O=C(N1CCCC1)C12CC(CN1Cc1nccs1)C2", "Percent Effect": 42.03}
{"smiles": "COCC1c2nnn(CC3CC3)c2CCN1C(=O)c1cc(C)on1", "note": "(configuration not stated)", "Percent Effect": 9.302}
{"smiles": "COc1ccc(C2=CNC(C(F)(F)F)=CC2N)cc1", "note": "(configuration not stated)", "Percent Effect": 1.706}
{"smiles": "CCCC1CN(CCOc2ccccc2)C(=O)c2cccnc2O1", "note": "(configuration not stated)", "Percent Effect": -5.894}
{"smiles": "Cc1nc(N2CCCC2)ccc1NCc1ccccn1", "Percent Effect": 4.716}
{"smiles": "O=S(=O)(CCc1ccccc1)Cc1nc(C2CC2)no1", "Percent Effect": 59.77}
{"smiles": "COCCN1CCC(c2nc3ccc(-c4ccccc4)cn3n2)CC1.O=C(O)C(F)(F)F", "Percent Effect": -23.12}
{"smiles": "CN1C(=O)C(c2ccccc2)CC12CCN(CCO)CC2.O=C(O)C(F)(F)F", "note": "(configuration not stated)", "Percent Effect": -21.97}
{"smiles": "CCc1nnc2n1CC(CNCC1CCCC1)CC2", "note": "(configuration not stated)", "Percent Effect": -14.79}
{"smiles": "Cc1ccc(-c2nc(CNCCn3cccn3)cs2)o1", "Percent Effect": 26.99}
{"smiles": "CCC(C)[C@H](N)c1nnc(SCC(=O)Nc2cc(C)ccc2C)o1.Cl", "note": "(some centres not stated)", "Percent Effect": -10.79}
{"smiles": "CCN(CC)S(=O)(=O)N1CCc2nc(C3CCNCC3)ncc2C1.Cl", "Percent Effect": -7.475}
{"smiles": "CCOc1ccnc(N2CCN(Cc3ncccc3C)CC2)n1", "Percent Effect": 17.62}
{"smiles": "O=C(O)C(F)(F)F.O=C1CC[C@]2(CC[C@@H](NC(=O)NCc3cccnc3)CC2)N1", "Percent Effect": 2.106}
{"smiles": "COCCNC(=O)c1cn(C(C)(C)C)c2ncccc12", "Percent Effect": 84.66}
